About 79,000 compounds went through this panel and 15% of them were active in at least one assay; those are over-represented in the sample as a whole. The source made the active and inactive calls. Rule as the data show it: active = growth inhibition above about 70%; inactive = the rest.
Legend:
[1] = NCI Yeast Anticancer Drug Screen. Data for the rad52 strain (AID 147);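 also: 0% = growth of vehicle-treated control cultures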; details: S. cerevisiae rad52 mutant growth inhibition, stronger effect = higher value
In short: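 Vehicle-treated cultures served as the reference for growth inhibition of compound-exposed yeast bearing a DNA repair mutation.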

[2] = NCI Yeast Anticancer Drug Screen. Data for the wt1 strain (AID 149);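 also: 0% = growth of vehicle-treated wt1 cultures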; details: S. cerevisiae wt1 strain (SPY 50644) growth inhibition, stronger effect = higher value
In short: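 The wt1 strain was treated with compounds, and growth was compared with vehicle-treated cultures to give inhibition.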

[3] = NCI Yeast Anticancer Drug Screen. Data for the rad50EPP+ strain (AID 151);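 also: 0% = growth of vehicle-treated control cultures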; details: S. cerevisiae rad50 mutant strain, stronger effect = higher value
In short: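 In this screen, rad50EPP+ yeast were exposed to compounds. Growth inhibition was scored against vehicle-treated controls.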

[4] = NCI Yeast Anticancer Drug Screen. Data for the mgt1 strain (AID 153); details: S. cerevisiae mgt1 mutant growth inhibition, stronger effect = higher value
In short: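 mgt1 strain exposed; growth vs vehicle control recorded as inhibition.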

[5] = NCI Yeast Anticancer Drug Screen. Data for the rad50 strain (AID 155);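 also: 0% = growth of vehicle-only cultures of the same strain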; details: S. cerevisiae rad50 strain growth inhibition, stronger effect = higher value
In short: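 Cells are treated with compound, grown, and their growth is then scored against vehicle-only cultures of the same repair-deficient yeast strain.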

[6] = NCI Yeast Anticancer Drug Screen. Data for the mec2-1 strain (AID 157); details: S. cerevisiae mec2-1 strain, stronger effect = higher value
In short: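 Vehicle-treated cultures served as reference for growth inhibition of compound-exposed mec2-1 yeast.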

[7] = NCI Yeast Anticancer Drug Screen. Data for the rad14 strain (AID 159);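 also: 0% = growth of vehicle-treated control cultures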; details: S. cerevisiae rad14 strain growth inhibition, stronger effect = higher value
In short: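 Readout: yeast growth inhibition, referenced to vehicle-only cultures. Strain bears a defined alteration in DNA damage repair.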

[8] = NCI Yeast Anticancer Drug Screen. Data for the CLN2oe strain (AID 163);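 also: 0% = growth of vehicle-only control cultures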; details: S. cerevisiae CLN2oe strain, stronger effect = higher value
In short: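 Inhibition relative to vehicle-treated yeast is reported. Cells: strain with genetic alteration in cell-cycle control, grown with compound.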

[9] = NCI Yeast Anticancer Drug Screen. Data for the bub3 strain (AID 167); details: S. cerevisiae bub3 mutant strain, stronger effect = higher value
In short: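 Part of a panel of yeast mutants defective in DNA damage repair or cell cycle regulation. Each strain is grown with compound, and inhibition is calculated relative to solvent-treated cultures.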

[10] = NCI Yeast Anticancer Drug Screen. Data for the wt2 strain (AID 169);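 also: 0% = growth of vehicle-treated yeast cultures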; details: S. cerevisiae wt2 strain growth inhibition, stronger effect = higher value
In short: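 Inhibition of yeast growth was determined after compound treatment, normalised to controls receiving only vehicle.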

[11] = NCI Yeast Anticancer Drug Screen. Data for the mlh1 strain (AID 171);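 also: 0% = growth of vehicle-treated control cultures of the same strain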; details: S. cerevisiae mlh1 strain growth inhibition, stronger effect = higher value
In short: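 Vehicle-normalised growth inhibition of a repair- or checkpoint-altered yeast strain following compound treatment.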

[12] = NCI Yeast Anticancer Drug Screen. Data for the sgs1 strain (AID 173);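 also: 0% = growth of vehicle-only control cultures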; details: S. cerevisiae sgs1 mutant, stronger effect = higher value
In short: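 Screen format: yeast with repair or checkpoint alterations, compound exposure, growth read relative to vehicle.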

[13] = NCI Yeast Anticancer Drug Screen. Data for the mlh1 rad18 strain (AID 175); details: S. cerevisiae mlh1 rad18 strain growth inhibition, stronger effect = higher value
In short: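 Vehicle-treated cultures served as the reference for growth inhibition in a yeast strain carrying DNA damage repair alterations exposed to each compound.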

[14] = NCI Yeast Anticancer Drug Screen. Data for the rad18 strain (AID 177); details: S. cerevisiae rad18 mutant growth inhibition, stronger effect = higher value
In short: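 Test articles were incubated with altered yeast defective in DNA damage repair. Results are given as inhibition of growth versus vehicle.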

[15] = at 5.0 µM (retest, dose inferred, filed as 0.5)
[16] = at 50.0 µM (retest, dose inferred, filed as 5.0)

Measured: growth inhibition

Cc1ccc(Cl)cc1NC(=O)OCCN(C)C(=O)Nc1cc(Cl)ccc1C
inactive: [1]; at 1.2 µM 7% | [1]; at 3.7 µM -12% | [1]; at 11.0 µM -36% | [1]; at 33.0 µM -21% | [1]; at 100.0 µM -1% | [2]; at 1.2 µM -30% | [2]; at 3.7 µM -35% | [2]; at 11.0 µM -38% | [2]; at 33.0 µM -30% | [2]; at 100.0 µM 34% | [3]; at 1.2 µM -26% | [3]; at 3.7 µM -20% | [3]; at 11.0 µM -14% | [3]; at 33.0 µM -6% | [3]; at 100.0 µM -11% | [4]; at 1.2 µM -29% | [4]; at 3.7 µM -28% | [4]; at 11.0 µM -29% | [4]; at 33.0 µM -24% | [4]; at 100.0 µM 2% | [5]; at 1.2 µM -26% | [5]; at 3.7 µM -34% | [5]; [15] 57% | [5]; at 11.0 µM -35% | [5]; at 33.0 µM -31% | [5]; at 100.0 µM 19% | [6]; at 1.2 µM -28% | [6]; at 3.7 µM -34% | [6]; [15] 57% | [6]; at 11.0 µM -36% | [6]; at 33.0 µM -31% | [6]; at 50.0 µM 61% | [6]; at 100.0 µM -21% | [7]; at 1.2 µM -26% | [7]; at 3.7 µM -25% | [7]; at 11.0 µM -31% | [7]; at 33.0 µM -39% | [7]; at 100.0 µM -15% | [8]; at 1.2 µM -48% | [8]; at 3.7 µM -28% | [8]; at 11.0 µM -48% | [8]; at 33.0 µM -33% | [8]; at 100.0 µM -26% | [9]; at 1.2 µM -39% | [9]; at 3.7 µM -39% | [9]; [15] 13% | [9]; at 11.0 µM -42% | [9]; at 33.0 µM -36% | [9]; [16] 56% | [9]; at 50.0 µM 46.9% | [9]; at 100.0 µM 13% | [10]; at 1.2 µM -37% | [10]; at 3.7 µM -27% | [10]; at 11.0 µM -23% | [10]; at 33.0 µM -8% | [10]; at 100.0 µM 6% | [11]; at 1.2 µM -24% | [11]; at 3.7 µM -36% | [11]; at 11.0 µM -33% | [11]; at 33.0 µM -30% | [11]; at 100.0 µM 11% | [12]; at 1.2 µM -22% | [12]; at 3.7 µM -21% | [12]; at 11.0 µM -23% | [12]; at 33.0 µM -15% | [12]; at 100.0 µM 8% | [13]; [15] 45% | [13]; at 50.0 µM 62% | [14]; at 1.2 µM -27% | [14]; at 3.7 µM -35% | [14]; at 11.0 µM -33% | [14]; at 33.0 µM -37% | [14]; at 100.0 µM 15%
active: [5]; [16] 95% | [5]; at 50.0 µM 86% | [6]; [16] 93% | [13]; [16] 98%
